Screens deposited in PubChem by Buhrlage Lab, Dana-Farber Cancer Institute and Novartis Institutes for BioMedical Research (Cambridge, Mass).
Most compounds without a hit are left out; they make up all but 14% or so of the library.
USP10 block: inhibitors of human USP10 deubiquitinase. Q14694. purified USP10, Ub-rhodamine fluorescence, 60 min. inhibition, % at 20 µM. actives 1.1% (n = 47,000)
USP30 block: inhibitors of human USP30 deubiquitinase | Q70CQ3 | purified USP30, Ub-rhodamine cleavage fluorescence | inhibition, % at 25 µM | actives 5.3% (n = 47,000)
Target sequence (Q70CQ3 whole entry, looked up): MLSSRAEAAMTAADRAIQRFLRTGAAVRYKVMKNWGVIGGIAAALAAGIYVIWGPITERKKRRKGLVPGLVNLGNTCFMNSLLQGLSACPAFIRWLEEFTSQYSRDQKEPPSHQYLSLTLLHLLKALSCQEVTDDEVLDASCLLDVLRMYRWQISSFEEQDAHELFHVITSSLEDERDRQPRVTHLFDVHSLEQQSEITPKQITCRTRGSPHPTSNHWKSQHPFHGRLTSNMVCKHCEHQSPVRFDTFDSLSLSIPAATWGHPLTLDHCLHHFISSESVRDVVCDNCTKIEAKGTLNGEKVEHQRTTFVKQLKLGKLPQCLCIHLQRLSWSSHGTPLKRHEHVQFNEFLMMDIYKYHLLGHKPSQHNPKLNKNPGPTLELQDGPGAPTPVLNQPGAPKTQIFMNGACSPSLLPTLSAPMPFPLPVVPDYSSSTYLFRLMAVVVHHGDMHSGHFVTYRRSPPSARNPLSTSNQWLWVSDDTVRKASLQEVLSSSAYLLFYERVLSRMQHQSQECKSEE
USP17 block: inhibitors of human USP17 deubiquitinase | AID 1645855 | purified USP17, Ub-rhodamine cleavage fluorescence, 3 h | A8MUK1 | actives 6.5% (n = 47,000) | inhibition, % at 50 µM
USP28 inh: blocks human USP28 ubiquitin-rhodamine cleavage; inhibition, % at 25 µM; AID 1645857; purified USP28, Ub-rhodamine cleavage fluorescence, 30 min; actives 3% (n = 47,000); Q96RU2
USP8 block: blocks human USP8 ubiquitin-rhodamine cleavage; purified USP8, Ub-rhodamine cleavage fluorescence, 30 min; P40818; actives 4.2% (n = 47,000); inhibition, % at 20 µM
An asterisk follows results filed as active; x = not tested or not shown. Cut-off read from the data, not from the text of the source: active = inhibition above about 30%; inactive = the rest.

SMILES	USP10 block	USP30 block	USP17 block	USP28 inh	USP8 block
CC(=O)N1CCOc2cc(S(=O)(=O)Nc3ccccc3Cl)c(C)cc21	-0.2	11.0	7.5	13.5	1.8
COc1ccc(OCCn2c(C3CC(=O)N(C)C3)nc3ccccc32)cc1 (centres undefined)	-0.5	10.7	0.2	10.1	22.8
CCOC(=O)N1CCN(C(=O)CNC(=O)c2cc3c(OC)cccc3[nH]2)CC1	0.3	15.2	12.6	18.0	11.9
O=C(Cc1ccc(Cl)cc1)Nc1cc(-c2ccccn2)no1	-0.2	4.5	40.4*	1.0	5.9
O=C(COC(=O)Cn1cnc2ccccc21)Nc1ccc2c(c1)OCCO2	-5.3	1.6	-2.8	55.6*	1.0
O=C1Nc2c(Cl)cc(Cl)cc2C1(O)c1sc(NC2CCCCC2)nc1-c1ccccc1 (centres undefined)	4.4	8.1	66.3*	8.3	87.4*
Cc1ccc(-n2nc(C)c3c2NC(=O)CC3C(=O)c2cc3ccccc3o2)cc1 (centres undefined)	32.8*	5.9	7.9	4.2	23.7
CCN1CCN(C(=O)C2CCN(c3nc4ccc(-c5cncnc5)nc4s3)CC2)CC1	-1.2	-91.0	-17.2	-30.1	-23.7
COc1cc(-c2ccno2)ccc1S(=O)(=O)Nc1ccccc1Cl	2.6	-14.5	-12.1	59.5*	-157.7
COc1ccc(CN2C(=O)CCSc3ccc(Cl)cc32)cc1	5.4	7.1	9.9	16.3	4.1
COc1ccc(NC(=O)C2CC(=O)NC(N3CCN(c4ccccc4)CC3)=N2)cc1 (centres undefined)	1.7	-0.4	5.1	3.5	8.4
COc1cccc(NC2=NS(=O)(=O)C(c3ccc(F)cc3)=C2C)c1	1.0	33.2*	2.7	11.1	-0.6
CC1CCCC(C)N1CCCNC(=O)c1ccc2c(c1)NC(=O)C1CCCN21 (centres undefined)	-6.8	-498.7	-110.1	-109.5	-13.0
O=C(Nc1ccc2c(c1)CCC2)c1cc(N2CCN(Cc3ccccc3)CC2)nc2ccccc12	-7.5	-104.9	-19.7	-33.7	-7.2
O=C(Cc1ccc(-n2c(=O)c3sccc3n(Cc3ccc(F)cc3)c2=O)cc1)NCCc1ccccc1	37.3*	x	66.9*	x	23.0
O=S(=O)(NCc1csc2ccc(Cl)cc12)c1cccc2cccnc12	3.5	29.2	5.8	10.2	38.4*
CC(c1ccccc1)N1CC(O)=C(c2nc3ccccc3s2)C1=N (centres undefined)	45.0*	1.4	8.7	2.1	89.6*
COc1ccc(N2CCN(C(=O)/C(=C/c3ccccc3Cl)c3ccccc3)CC2)cc1	12.6	19.5	12.9	11.9	6.1
Cc1ccc(OCc2nc3ccccc3n2Cc2ccc(F)cc2)cc1	11.9	2.7	34.0*	14.4	3.7
OC1(c2cccnc2)CCN(Cc2ccccc2F)CC1	-7.3	-43.8	-12.8	-6.5	-13.4
Cc1nc2ccn(Cc3ccco3)c(=O)c2cc1C(=O)NCc1cccs1	2.7	10.0	4.8	30.2*	6.0
COc1ccc(CCNC(=O)C23CC4CC(CC(C4)C2)C3)cc1OC	3.2	8.6	1.0	-1.6	9.0
CO[C@H]1CC[C@H](O)c2c1oc1c3c4c(c(O)c1c2=O)-c1c(cc2c(Cl)c(C)n(N)c(=O)c2c1O)C[C@@H]4OCO3	23.1	0.5	62.3*	59.0*	25.6
Cc1cn2nnc(C(=O)NC3CCc4ccccc43)c2c(=O)[nH]1 (centres undefined)	-7.3	-7.2	23.6	9.2	63.5*
O=C(Nc1cccc(F)c1)c1ncoc1-c1ccco1	1.0	-20.2	54.4*	16.9	15.8
SMILES	USP10 block	USP30 block	USP17 block	USP28 inh	USP8 block
CN1[C@@H](CCC(=O)N2CCN(c3ccccn3)CC2)CNC(=O)[C@@H]2[C@H]1CCN2C1CCOCC1	-2.2	43.7*	-32.6	36.2*	68.7*
CCc1ccc(C(=O)N2CCN(c3cc(=O)n(C)c(=O)n3C)CC2)cc1	0.9	-9.8	-5.0	-5.9	0.1
O=C(COc1ccccc1-c1nnc(-c2ccccc2)o1)Nc1ccc(F)cc1F	2.5	34.8*	84.4*	2.8	32.3*
O=C(c1ccccc1)c1c[nH]c2cc3c(cc2c1=O)OCO3	-7.5	-127.4	-36.7	-40.4	49.6*
O=C(Nc1ccc2c(c1)OCCO2)Nc1ccccc1OCc1cc(=O)n2ccccc2n1	-2.2	-3.9	4.3	8.3	-8.4
O=C(Nc1ccc2[nH]c(=O)[nH]c2c1)c1cc2ccccc2o1	12.1	-88.5	42.5*	-8.6	42.1*
O=C(Cn1cnc2sc3c(c2c1=O)CCC3)N1CCc2ccccc21	-0.1	-30.0	16.2	-36.5	48.2*
Cc1cnc(C(=O)N2CCCC(c3ncc(Cc4ccc(F)cc4)o3)C2)cn1 (centres undefined)	0.0	31.5*	5.9	14.1	17.4
COc1cc(C2CC(=O)c3c([nH]c(C(=O)OCCOc4ccccc4)c3C)C2)cc(OC)c1OC (centres undefined)	-4.1	-141.7	-21.7	-50.0	-15.6
CCOc1ccc(Oc2ccc(NC(=O)COc3ccc(C(=O)c4ccccc4)cc3)cc2)cc1	2.9	15.8	7.2	3.2	-20.4
CCCc1ccc(S(=O)(=O)NCc2ccccc2F)cc1	7.6	14.7	20.8	19.8	6.0
CN1C(=O)OC[C@@H]2CCN(C(=O)Nc3ccccc3)C[C@H]21	0.7	-1.8	5.4	-8.3	3.6
O=C(CN1CCC(c2ccncc2)CC1)NCc1ccco1	-2.0	-43.1	-22.0	-16.0	-15.1
Cc1ccccc1-c1nc(CS(=O)(=O)CC(=O)Nc2ccccc2Cl)c(C)o1	12.3	4.4	11.3	-4.5	9.4
COc1ccc([C@H]2Oc3cc(OC)cc(O)c3C(=O)[C@@H]2[C@@H]2C(=O)c3c(O)cc(O)cc3O[C@H]2c2ccc(OC)cc2)cc1	67.8*	0.0	40.6*	8.9	18.9
O=C(Nc1ccc(-c2nccs2)cc1)c1ccc(F)cc1Cl	-1.0	-17.4	21.6	3.2	-8.9
NS(=O)(=O)c1ccc(NS(=O)(=O)c2ccc(NC(=O)Nc3ccc(Cl)cc3)cc2)cc1	27.2	48.9*	40.8*	74.7*	22.7
COCCn1ccc2nc(C)c(C(=O)NCc3ccccc3)cc2c1=O	-4.1	15.7	17.2	7.1	-2.3
COc1ccc(-c2onc(C)c2C)cc1S(=O)(=O)Nc1ccc(-c2ccno2)cc1	8.4	3.1	4.8	5.8	5.8
Cc1nnc(-c2ccc3ccn(CC(=O)N4CCN(c5ccccn5)CC4)c3c2)o1	-2.6	-8.4	3.1	-0.3	6.1
COc1ccc(-c2cc(C(F)F)n3ncc(C(=O)NC(C)c4ccc(C(C)C)cc4)c3n2)cc1 (centres undefined)	0.5	26.3	11.7	-6.2	24.4
CC(C)(C)c1nc(CN2CCOC(Cn3cncn3)C2)cs1 (centres undefined)	-6.6	-27.0	-14.3	-17.4	-4.8
CC(Sc1nc2ccccc2[nH]1)C(=O)NCc1ccc2c(c1)OCO2 (centres undefined)	5.7	5.6	-5.6	3.4	-9.8
COc1ccccc1CNC(=O)[C@H](C)NC(=O)[C@@H]1Cc2c([nH]c3ccccc23)C2c3ccccc3C(=O)N21 (some centres undefined)	-5.7	-38.3	-8.1	-2.1	-17.2
CC1=C[C@H]2N(c3ccccc31)[C@H](C(=O)C(C)(C)C)[C@@H](C(=O)c1ccco1)[C@]21C(=O)Nc2ccccc21	-7.0	-423.1	-57.0	-68.5	-83.7
